40 compounds from PubChem BioAssay (Tox21) can be followed below.

Records with an inconclusive call do not appear. Values without a mark were called inactive. The source made the active and inactive calls. The call rests on the fitted dose curve; in most records, active means well fitted inhibition curve with a large enough effect in the repeat runs; inconclusive means weak or mixed curves, or effect the other way; inactive means no such curve, though single readings can be large or run the other way.
On the % scale 0 is the no-effect control and ±100 the full control effect.

For the assay, the target named is Nuclear receptor subfamily 1 group I member 3 (Homo sapiens) (UniProt Q14994). Briefly: qHTS assay to identify small molecule antagonists of the constitutive androstane receptor (CAR) signaling pathway (AID 1224838).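 Further: HepG2 cells stably expressing hCAR with CYP2B6 luciferase reporter stimulated by CITCO; nearly all actives have a fitted effect of over 40% in size.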 The note with it: HepG2-CYP2B6-hCAR luciferase, CITCO-stimulated, 24 h; series mostly up to 92.4 µM; activity, negative = inhibition: at the top concentration. From the text: U.S. Tox21 Program National Center for Advancing Translational Sciences [NCATS] NIH Chemical Genomics Center [NCGC] U.S. Environmental Protection Agency [EPA] National Institutes of Environmental Health Sciences [NIEHS] National Toxicology Program [NTP] U.S. Food and Drug Administration [FDA] Tox21 Assay Overview: The constitutive androstane receptor (CAR) is a nuclear receptor which regulates multiple drug metabolizing enzymes (DMEs) and transporters. Activating CAR will generally increase the transcription and subsequent translation of CYP2B6 and CYP3A4. These two DMEs represent about 50% of the drug metabolizing potential in the body. When CAR is deactivated, the metabolizing potential in the body will decrease, subsequently increasing the toxicity in the body or lowering the therapeutic potential of a pro-drug. Recently, there have also been studies performed indicating CARs role in energy metabolism and cancer therapy. Therefore, inhibiting CARs activity could have a potential effect on diabetes and cancer. Identifying environmental toxins and compounds which modulate CAR, through the use of the Tox21 10K compound collection, will be an important step in determining the toxicity and potential therapeutic effects these factors will have on the human body.
Sequence of Nuclear receptor subfamily 1 group I member 3 (Homo sapiens) (Q14994 whole entry, looked up): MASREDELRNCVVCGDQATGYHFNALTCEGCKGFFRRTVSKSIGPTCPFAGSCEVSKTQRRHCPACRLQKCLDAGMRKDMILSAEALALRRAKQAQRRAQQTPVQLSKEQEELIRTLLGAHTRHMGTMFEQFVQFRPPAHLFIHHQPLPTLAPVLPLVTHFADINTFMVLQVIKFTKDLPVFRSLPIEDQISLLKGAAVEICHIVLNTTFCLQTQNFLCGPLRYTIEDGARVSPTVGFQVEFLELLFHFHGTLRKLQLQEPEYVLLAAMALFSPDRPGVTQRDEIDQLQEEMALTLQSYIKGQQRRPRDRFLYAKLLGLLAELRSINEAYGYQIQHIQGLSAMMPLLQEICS
Tox21 Assay Protocol Summary: A double-stable (hCAR and CYP2B6-2.2kb) transfected cell line, derived from human hepatoma (HepG2) cells, was utilized for the duration of the quantitative high-throughput screens. The HepG2-CYP2B6-hCAR cells suspended in DMEM culture medium supplemented with 10% FBS, 5 ug/mL blasticidin, 0.5 mg/mL geneticin, 100 U/mL penicillin and 100 ug/mL streptomycin were dispensed at 2500 cells/4 uL/well in 1536-well white solid bottom plates using a Multidrop Combi. After the assay plates were incubated at 37 C/5% CO2 for 4 hrs, 23 nL of compounds at 15 concentrations (from 5-48 columns) or positive control (from 1 to 4 columns) were transferred to the assay plates using a Pintool station. One uL of CITCO, was added using a Flying Reagent Dispenser to generate a final concentration of 50 nM CITCO inside each well. After a 24 hr incubation period at 37 C/5% CO2, four uL of ONE-Glo reagent was added into the assay plates using a Flying Reagent Dispenser. After a 30 min incubation period at room temperature, the luminescence intensity in the assay plates was measured using a ViewLux plate reader.
In general terms: qHTS replaces the single test concentration by a dilution series.
As to `COCCCN`, the compound was classed as inactive.
Still for that read-out and setting: the result for `CC(=O)OCc1ccco1` reads “inactive”; that for `C=CC(=O)OCCC(=O)O`, “inactive”.
`CC(=O)c1ccc(O)cc1`: the result was inactive.
Turning to `COc1ccc([N+](=O)[O-])cc1N`, the compound was called inactive.
With `CCNc1cccc(C)c1`, the outcome was inactive.
Regarding `CC1(C)S[C@@H]2[C@H](NC(=O)COc3ccccc3)C(=O)N2[C@H]1C(=O)O`, the outcome was inactive.
As for `C[Si]1(C)O[Si](C)(C)O[Si](C)(C)O[Si](C)(C)O1`, the result was inactive.
As for `CCO[Si](CCCN)(OCC)OCC`, the compound was classed as inactive.
Regarding `CCCCCCCCCCCCCCCC(=O)OC(C)C`, the compound was called inactive.
Regarding `CCOCCOCCOCCO`, the result was inactive.
As to `c1ccc(Oc2ccccc2)cc1`, the compound was called inactive.
For the compound `CC(CCl)OP(=O)(OC(C)CCl)OC(C)CCl` (stereo not given), the compound was called inactive.
As for `OCc1ccccc1`, the compound was classed as inactive.
Regarding `COc1cc(OC)c(C(=O)CCCN2CCCC2)c(OC)c1`, the “activity, negative = inhibition” value is -5.36%.
Regarding `CCNc1ccccc1`, the compound was classed as inactive.
On to `COc1ccc(N)c(C)c1`, for which the call was inactive.
For `O=[N+]([O-])c1ccc2nc[nH]c2c1`, the compound was called inactive.
Still for that read-out and setting: for `O=C(O)/C=C/C(=O)O` the value was “inactive”; for `CC(=O)OC1CC(C)OC(C)O1` (stereo not given), “inactive”; for `O=S(=O)(O)c1ccc(N=Nc2c(O)ccc3cc(S(=O)(=O)O)ccc23)cc1`, “inactive”.
Turning to `CC(C)OC(=O)COc1ccc(Cl)cc1Cl`, the outcome was inactive.
In the case of `CCCOC(=O)c1ccccc1`, the compound was classed as inactive.
Regarding `O=C(O)c1ccc(C(=O)O)c(C(=O)O)c1`, the result was inactive.
Regarding `CNC(=O)Oc1ccc2c(c1)[C@]1(C)CCN(C)[C@@H]1N2C`, the compound was called inactive.
Same read-out and setting: for `CC(C)OP(=O)(CP(=O)(OC(C)C)OC(C)C)OC(C)C` the value was “inactive”; for `OCc1cccc(Oc2ccccc2)c1`, “inactive”.
Consider `CC(C)CC(C)O` (stereo not given), for which the outcome was inactive.
As to `CN/C(=C\[N+](=O)[O-])NCCSCc1csc(CN(C)C)n1`, the compound was called inactive.
On to `CC(C)(C#N)c1cc(Cn2cncn2)cc(C(C)(C)C#N)c1`, for which the outcome was inactive.
With `CCOCC(=O)O`, the compound was called inactive.
On the same count and under the same terms, the result for `NCCN1CCNCC1` reads “inactive”.
For the compound `O=C(O)c1ccc(S(=O)(=O)N(Cl)Cl)cc1`, the “activity, negative = inhibition” value is -1.3% [at 42.5 µM].
In the case of `CCCCC(C=O)CC` (stereo not given), the compound was called inactive.
Still for that read-out and setting: for `COc1ccc(OC)cc1` the value was “inactive”.
For the compound `CNC(=S)N(C)C`, the result was inactive.
As for `CCCCCCO`, the result was inactive.
For `CCCCCCCCCCCC(=O)OC`, the call was inactive.
Regarding `Cc1ccc2ncccc2c1`, the result was inactive.
Regarding `CCCCOC(=O)c1ccc(N)cc1`, the compound was classed as inactive.
